Test results published in PubChem BioAssay AID2718 (Broad Institute, 2010).
Among all 320,000 compounds or so, about 480 (0.15%) were called active. Roughly 1% stayed inconclusive and do not appear here. Rule as the data show it: active = inhibition above about 26% (passing the limit was not always enough); inconclusive = no clear call, values can overlap the other calls. Shown is part of a subset that was picked to be rich in actives.

Biological target: Histone deacetylase 3 (Homo sapiens) (UniProt O15379)
Sequence (O15379 whole entry, looked up): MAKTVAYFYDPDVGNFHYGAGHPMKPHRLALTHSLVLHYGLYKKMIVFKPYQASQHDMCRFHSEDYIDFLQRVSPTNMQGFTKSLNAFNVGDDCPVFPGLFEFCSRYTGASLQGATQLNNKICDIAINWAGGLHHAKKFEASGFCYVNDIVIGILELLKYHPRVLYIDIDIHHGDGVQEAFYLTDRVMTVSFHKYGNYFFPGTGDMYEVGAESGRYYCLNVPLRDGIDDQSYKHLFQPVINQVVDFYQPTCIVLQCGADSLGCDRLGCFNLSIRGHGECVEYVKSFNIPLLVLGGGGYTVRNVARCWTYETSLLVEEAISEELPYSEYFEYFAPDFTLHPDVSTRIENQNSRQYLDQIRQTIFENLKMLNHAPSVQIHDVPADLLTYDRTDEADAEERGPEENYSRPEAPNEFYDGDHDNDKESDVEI
Assay: HDAC3 deacetylase inhibitors, primary screen, biochemical, fluorescence, cell-free homogeneous (AID 2718)
Conditions: recombinant HDAC3, fluorogenic peptide/trypsin coupled, at 8.3 µM, active compounds read high

SMILES	inhibition
Cc1nc(CC(=O)NNS(=O)(=O)c2ccc(F)c(Cl)c2)cs1	-5.91% (inactive)
CCOC(=O)Cn1c(-c2cccnc2Cl)nc2ccccc21	2.13% (inactive)
O=C(COC(=O)c1cc[n+]([O-])cc1)Nc1ccc(Cl)c(C(F)(F)F)c1	-1.85% (inactive)
Cn1c(N)c(C(=O)COC(=O)c2ccc3ccccc3c2)c(=O)n(C)c1=O	-3.95% (inactive)
Cc1cc2c(cc1C)N(C(=O)CN1C(=O)c3ccccc3C1=O)C(C)(C)c1ssc(=S)c1-2	-10.7% (inactive)
Clc1cccc(Cl)c1Cn1nnc(-c2cccs2)n1	-9.16% (inactive)
O=C(Nc1cc(S(=O)(=O)N2CCCCC2)ccc1Cl)C1COc2ccccc2O1 (centres undefined)	-0.0794% (inactive)
COCCCNC(=O)CC1C[C@H](C(=O)N2CCCCC2)[C@@]2(CCc3ccccc3)c3[nH]c4ccccc4c3CCN2C1=O (some centres undefined)	-3.31% (inactive)
Cc1ccccc1N/C(SCc1ccc(Cl)cc1)=C(/C#N)C(N)=O	15.5% (inactive)
CC1(c2ccccc2)NC(=O)N(CC(=O)N2CC(=O)Nc3ccccc32)C1=O (centres undefined)	-0.182% (inactive)
CCCn1c(=O)c2c(C(F)(F)F)cc(-c3cccs3)nc2n(CCC)c1=O	1.67% (inactive)
Cc1ccc(S(=O)(=O)N(CCCN(C)C)Cc2ccc3c(c2)OCO3)cc1	5.59% (inactive)
COc1ccc(CC(NC(C)=O)C(=O)N2CCN(C(=O)Nc3cccc(Cl)c3)CC2)cc1OC (centres undefined)	1.26% (inactive)
COc1ccc(C(=O)n2nc(-c3ccc(Cl)cc3)nc2N)cc1OC	13.1% (inactive)
O=C(C1=C[C@H](c2ccc(C(F)(F)F)cc2)C[C@H](OCc2ccc(CO)cc2)O1)N1CCN(Cc2ccccc2)CC1	33.5% (active)
CN(c1ccccc1)S(=O)(=O)c1cc(C(=O)N2CCN(c3ncccn3)CC2)ccc1Cl	5.51% (inactive)
O=C(OCC(=O)N1CCCCCC1)c1ccc(Cl)nc1	0.75% (inactive)
O=C(OCC(=O)N1CCCCC1)c1ccc(OC(F)(F)F)cc1	-7.06% (inactive)
O=C(Cn1c(N2CCN(C/C=C/c3ccccc3)CC2)nc2ccccc21)c1ccccc1	11.7% (inactive)
COc1ccc(C(=O)NCc2ccccc2C)cc1S(=O)(=O)NC1CCCC1	2.42% (inactive)
CN1CCN(S(=O)(=O)c2cccc(C(=O)O)c2)CC1	-5.01% (inactive)
O=C(C1=C[C@H](C2CC2)C[C@H](OCc2ccc(CO)cc2)O1)N1CCN(Cc2ccccc2)CC1	-8.37% (inactive)
CCCc1cc(=O)[nH]c(SCC(=O)Nc2ccc(S(=O)(=O)N3CCCC3)cc2)n1	4.11% (inactive)
Cc1nc2ccc(NC(=O)c3cccc(S(=O)(=O)N4CCOCC4)c3)cc2s1	-5.18% (inactive)
CCCCCCCCCCOC(=O)Cn1c(COc2cccc(OC)c2)[n+](C)c2ccccc21	17.1% (inactive)

SMILES	inhibition
COc1ccccc1NS(=O)(=O)c1ccc(C)c(C(=O)NNC(=O)c2csc(N3CCOCC3)n2)c1	-8.84% (inactive)
CSc1ncccc1C(=O)NCC(c1ccco1)N1CCCCC1 (centres undefined)	-0.371% (inactive)
S=c1[nH]nc2c3c4c(sc3ncn12)CCCC4	42.4% (active)
Cc1nn(C)c(C)c1CN(C(=O)CCc1nnc(Cc2c[nH]c3ccccc23)o1)C(C)C	-1.72% (inactive)
O=C(COC(=O)CCCNC(=O)c1ccc(Cl)cc1)Nc1cc(Cl)ccc1Cl	-2.2% (inactive)
CCCCCCCCCCOC(=O)Cn1c(COc2ccc(C)cc2)[n+](C)c2ccccc21	36.3% (active)
O=C(CCNC(=O)c1ccc(Br)cc1)NCC(c1ccco1)N1CCCCC1 (centres undefined)	2.98% (inactive)
O=C(COC(=O)c1cccnc1Cl)NC12CC3CC(CC(C3)C1)C2	-0.423% (inactive)
C[C@H]1CN([C@@H](C)CO)C(=O)Cc2cc(NS(C)(=O)=O)ccc2O[C@@H]1CN(C)CC1CC1	-7.37% (inactive)
C#CCOCCOCCOCCNc1nc(N2CCN(C(=O)CCCCCCCCCCNC(=O)[C@H](CCCCN)n3cc(C)nn3)CC2)nc(N2CCN(C(=O)CCCCCCCCCCNC(=O)[C@H](CO)n3cc(CCCSC)nn3)CC2)n1	17.4% (inactive)
Cc1ccsc1C(=O)NNC(=O)COc1ccc(Br)cc1	-2.82% (inactive)
COc1ccccc1-n1nnnc1SCC(=O)NC(=O)Cc1ccccc1	-1.86% (inactive)
O=C(Nc1ccc(Br)cn1)C1CCN(S(=O)(=O)c2cccs2)CC1	-1.41% (inactive)
Cc1cccc(C)c1Nc1nnc(SCC(=O)NCCCN2CCCC2=O)s1	0.701% (inactive)
Cc1ccc(C)c(NC(=O)c2cc(-c3cc(C)cc(C)c3O)n[nH]2)c1	-1.79% (inactive)
O=C(COC(=O)c1ccc(Br)o1)NC12CC3CC(CC(C3)C1)C2	-3.01% (inactive)
CCOC(=O)c1nn(-c2ccccc2F)c2nc(Nc3ccccc3)cc(=O)n12	4.54% (inactive)
CC(=O)c1nn(-c2ccc(C)cc2)cc1C(=O)c1cccc(Br)c1	7.63% (inactive)
COc1ccccc1C(=O)NCC(=O)OCC(=O)NNC(=O)c1ccc(Br)cc1	-9.69% (inactive)
S=c1[nH]c2ccccc2c2ccccc12	2.2% (inactive)
C=CCC[C@H](Cc1ccc(F)cc1)C(=O)OC[C@H](C)NC(=O)[C@H](CC=C)CC(=O)N(CCO)Cc1ccccc1	30.2% (active)
COc1cc(CN2CCC(C(N)=O)CC2)ccc1OCc1ccccc1	-3.96% (inactive)
COc1ccc(C(=O)n2nc(-c3ccc(C)cc3)nc2N)cc1OC	9.8% (inactive)
Cc1ccc(/C=N/NC(=O)C(NC(=O)c2ccccc2)c2n[nH]c(=O)c3ccccc23)cc1 (centres undefined)	15% (inactive)
